About 1,300 (0.68%) of roughly 190,000 compounds were called active. The full list was thinned out, with actives kept by preference. Values without a mark were called inactive. Cut-off read from the data, not from the text of the source: active = inhibition above about 50%; inactive = the rest.
target: Mannose-6-phosphate isomerase (Homo sapiens) (UniProt P34949); assay: human PMI inhibitors, high substrate, primary screen, biochemical, fluorescence intensity, high mannose 6-phosphate (AID 1220); details: recombinant PMI enzyme, coupled fluorescence intensity; at 20 µM; active compounds read high
Sequence (P34949 whole entry, looked up): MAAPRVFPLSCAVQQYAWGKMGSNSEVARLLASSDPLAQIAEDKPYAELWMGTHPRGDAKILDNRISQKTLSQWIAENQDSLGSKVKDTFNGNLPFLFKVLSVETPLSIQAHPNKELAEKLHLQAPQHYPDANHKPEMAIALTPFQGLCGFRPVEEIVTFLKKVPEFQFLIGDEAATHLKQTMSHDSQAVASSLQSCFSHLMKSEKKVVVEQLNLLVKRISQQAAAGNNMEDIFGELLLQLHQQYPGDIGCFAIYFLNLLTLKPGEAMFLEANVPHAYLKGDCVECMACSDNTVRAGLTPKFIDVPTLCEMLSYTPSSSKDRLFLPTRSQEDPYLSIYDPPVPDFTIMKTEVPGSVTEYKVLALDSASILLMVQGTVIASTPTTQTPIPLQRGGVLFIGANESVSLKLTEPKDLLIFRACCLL

| Structure (SMILES) | inhibition |
| --- | --- |
| CCOC(=O)Cn1c(=O)oc2cc(S(=O)(=O)Nc3ccc(F)cc3)ccc21 | -4.3% |
| C=CCn1c(COc2ccc(Cl)cc2)nnc1SCC(=O)NCC(=O)OCC | -3.6% |
| Cc1ccc(N/N=C/c2c(C)c(C#N)c(=O)n(C)c2O)cc1C | 23.3% |
| O=C(CCNC(=O)Cn1ccc2ccccc2c1=O)NCCCN1CCOCC1 | 10.9% |
| Cc1c(Cl)cccc1NC(=O)Nc1ccc(C(N)=O)cc1 | 3.7% |
| CCOc1ccccc1NC(=S)NCC1CCCO1 (centres undefined) | -3.2% |
| CC(=O)c1cccc(NC(=O)CN2C(=S)NC(C)(C)CC2C)c1 (centres undefined) | -1.5% |
| CCCOC1(NC(=O)c2ccccc2)C(C)=CC(=O)C=C1C | 55.4% (active) |
| COc1ccc(C(=S)Nc2ccc(C)cc2)cc1 | 3.8% |
| CN(Cc1ccccc1)c1ccc(S(=O)(=O)N2CCC(C(=O)O)CC2)cc1[N+](=O)[O-] | 10.6% |
| O=C(/C=C/c1ccc(-c2ccccc2[N+](=O)[O-])o1)c1ccc(F)cc1 | 34.1% |
| COc1cc(C2C(C#N)=C(N)Oc3c2ccc2ccccc32)ccc1OCC(=O)Nc1cccc(C)c1 (centres undefined) | 53.4% (active) |
| COc1cc(C(=O)O/N=C2\C=CC(=O)C=C2C)cc(OC)c1OC | 64.7% (active) |
| CC1CCN(C(c2ccccc2)c2nnnn2C(C)(C)C)CC1 (centres undefined) | -19.6% |
| O=C(C1CCCCN1S(=O)(=O)c1ccccc1)N1CCN(Cc2ccccc2)CC1 (centres undefined) | -3.3% |
| Cc1cc(NC(=O)c2cc(-c3ccco3)on2)n(-c2ccccc2)n1 | 26.3% |
| COc1ccc(/C=N/NS(=O)(=O)c2ccccc2)cc1OC(=O)c1ccc(C)cc1 | 6.9% |
| CCCCC(=O)OCC(=O)c1[nH]c(C)c(C(C)=O)c1C | -12% |
| O=C(O)CCCC(=O)Nc1ccccc1C(=O)N1CCOCC1 | -1.4% |
| CSc1ccccc1NC(=O)CN(C)CC(=O)Nc1ccccc1F | -13.9% |
| COc1ccccc1-n1c(CNC(=O)c2cccc([N+](=O)[O-])c2C)n[nH]c1=S | -7.8% |
| C=CCn1c(SCC(=O)NC(=O)NC)nnc1C1CCCCC1 | -11.2% |
| CCOC(=O)C(NC(=O)Nc1ccc(O)cc1)(c1ccccc1)C(F)(F)F (centres undefined) | 50.4% (active) |
| COC(=O)C1=C(C)NC2=C(C(=O)CCC2)C1c1cn(Cc2ccc(Br)cc2)nc1-c1ccccc1 (centres undefined) | 13.4% |
| N#CC1=C(N)OC2=C(C(=O)CCC2)C12CCN(C(=O)OCc1ccccc1)CC2 | -6.7% |

| Structure (SMILES) | inhibition |
| --- | --- |
| Oc1cc2c(cc1C(c1ccc(Cl)c(Cl)c1)N1CCCC1)OCO2 (centres undefined) | 59.9% (active) |
| N#CC1=C(N)Oc2cc(O)ccc2C1c1cccs1 (centres undefined) | 10.1% |
| CN1C=CC2=C(C#N)C(N)C(C#N)(C#N)C(c3ccccc3)C2C1 (centres undefined) | 18.5% |
| CC(C)c1ccc(S(=O)(=O)/N=C2/C=C(Sc3ncn[nH]3)C(=O)c3ccccc32)cc1 | 80% (active) |
| CC(=O)Nc1ccc2c(c1)C(=O)c1ccccc1C2=O | -69.9% |
| CCCCOC(=O)c1ccc(Nc2ccc([N+](=O)[O-])cn2)cc1 | -10.3% |
| Cc1ccc2cn[nH]c2c1[N+](=O)[O-] | 6.8% |
| CCOC(=O)c1c(-c2ccc(C)s2)csc1NC(=O)c1ccco1 | 3.5% |
| O=C(NC(=S)Nc1nc(-c2ccc(Cl)cc2)cs1)c1cccs1 | -11.6% |
| COc1ccc(N/C=C\C(=O)c2ccc(C)cc2)cc1OC | 18.6% |
| CCCCc1c(C)nc2ccccc2c1SCCC#N | -31.5% |
| CC(=Nc1ccccc1C)C1=C(O)CSC1=O | -8.7% |
| Cc1c2cc(O)c(=O)cc-2oc2cc(O)c(O)cc12 | 28.8% |
| CCC(=O)Nc1nc2c(s1)COc1ccccc1-2 | 6.3% |
| COc1ccc(NC2SC(=O)N(CC(=O)O)C2=O)cc1 (centres undefined) | 12.1% |
| CCN=c1scc(-c2cccs2)n1/N=C/c1cc(OC)ccc1O | -21.1% |
| COc1ccc(/C=N/OCC(=O)Nc2ccc3c(c2)OCO3)c(OC)c1 | 10.9% |
| O=S1(=O)Nc2c(ccc3cccnc23)-c2ccccc21 | 69.5% (active) |
| Nn1c(COc2ccc(Cl)cc2)n[nH]c1=S | 10.2% |
| COCCCNC(=S)Nc1ccc(C)cc1[N+](=O)[O-] | 5.7% |
| O=C(c1cc(C(=O)c2ccco2)cc(C(=O)c2ccco2)c1)c1ccco1 | 6.2% |
| Cc1ccc(C)n1-c1cc(S(=O)(=O)N2CCOCC2)ccc1N1CCCC1 | 17% |
| COc1ccccc1CNC(=O)C1CCC(CNc2c(N3CCOCC3)c(=O)c2=O)CC1 (centres undefined) | 16.7% |
| O=c1c(Cc2ccc(Cl)cc2Cl)c(O)ccn1CCCN1CCOCC1 | -5.3% |
| Cc1cc(N2CCOCC2)nc2ccc(NC(=O)C3CCC(C)CC3)cc12 (centres undefined) | 0.8% |

| Structure (SMILES) | inhibition |
| --- | --- |
| COc1cc(/C=C/C(=O)Nc2cc(S(=O)(=O)N3CCOCC3)ccc2N2CCCC2)cc(OC)c1OC | 19.5% |
| Clc1cccc(CN2COc3c(cc(Cl)c4cccnc34)C2)c1 | 51.8% (active) |
| CN(C)CCCN(C(=O)CCc1ccccc1)c1nc2c(F)cccc2s1 | 4% |
| CCOc1ccc(C(=O)N[C@H](C(=O)Nc2cccc(S(=O)(=O)N3CCCCC3)c2)C(C)C)cc1 | 57.6% (active) |
| COc1ccc(NC2CC(=O)N(C(C)C)C2=O)cc1 (centres undefined) | 8.8% |
| CNC(=O)c1ccc(-c2sc3nc(N4CCOCC4)c4c(c3c2N)CCCC4)o1 | 55.4% (active) |
| O=C(NCc1cccnc1)c1ccc(COc2ccccc2Br)o1 | 11.6% |
| Cc1nn2c(=O)c(NC(=O)c3ccc(Cl)cc3)cnc2s1 | 0.6% |
| Oc1ccc(N=Cc2ccc(OCc3ccccc3)cc2)cc1 | 58.5% (active) |
| Cc1cccc(-c2nc(CS(=O)CC(=O)N3CCCCC3)c(C)o2)c1 (centres undefined) | 5.1% |
| Cc1ccc(C)c(N2CCN(C(=O)CNS(=O)(=O)c3cccs3)CC2)c1 | -4.9% |
| O=C(C/C=N/OCc1ccccc1F)c1cnc(-c2ccc(Cl)cc2)s1 | 1.3% |
| COc1ccc(CCC(=O)N2CC(C)OC(C)C2)cc1 (centres undefined) | 5.2% |
| CCOc1ccc(NC(=O)C2CCN(C(=O)NC3CCCCC3)CC2)cc1 | -11.9% |
| COc1nc(Nc2cccc([N+](=O)[O-])c2)nc(OC)n1 | 11.7% |
| C/C(=C/C(=O)N1CCc2ccccc21)C(=O)O | 2.1% |
| O=C(Oc1cccc2cccnc12)c1ccc2c(c1)OCCO2 | 29.5% |
| Cc1ccc(O)c(C(=O)c2cnn(-c3ccccc3)c2)c1 | 12.6% |
| OCCCNC(=S)Nc1ccc2nc(-c3ccccn3)c(-c3ccccn3)nc2c1 | 14.4% |
| O=C(CN1CCN(c2ccc(O)cc2)CC1)Nc1ccc2c(c1)OCCO2 | 62.8% (active) |
| O=C(O)CCN1C(=O)/C(=C\c2ccc(-c3nc4ccccc4s3)o2)SC1=S | 7.1% |
| CCN(CC)S(=O)(=O)c1cccc(C(=O)N/N=C/c2ccc(OC)c(O)c2)c1 | 6.1% |
| COCCN1C(=O)c2oc3ccccc3c(=O)c2C1c1ccc(O)c(OC)c1 (centres undefined) | 0.7% |
| COc1ccc(-c2cc(C(=O)Nc3c(C)nn(Cc4ccc(Cl)cc4)c3C)no2)cc1 | 1.1% |
| COc1ccc(OC)c(NC(=O)N[C@@H](Cc2ccccc2)C(=O)O)c1 | 8.2% |

| Structure (SMILES) | inhibition |
| --- | --- |
| Nc1nc(-c2ccc(Cl)cc2)c(S(=O)(=O)c2ccccc2)s1 | -1.5% |
| O=C(COC(=O)CCOc1ccccc1)Nc1ccc(Cl)cn1 | 9.2% |
| O=C(c1ccc(OC2CCN(Cc3ccccn3)CC2)cc1)N1CCCC(O)C1 (centres undefined) | -8.1% |
| Nc1ccc2nn(-c3ccccc3)nc2c1 | 57.9% (active) |
| COc1cc(/C=N/N2CCOCC2)ccc1OCc1ccccc1 | -7.2% |
| CCc1cccc(NC(=O)c2snc3c(=O)[nH]cnc23)c1 | 7.2% |
| O=C(Oc1ccc2ccc(O)cc2c1)C1CCCCC1 | 55% (active) |
| O=[N+]([O-])c1ccc2cn[nH]c2c1 | 1.3% |
| CCOC(=O)c1c(C)oc2ccc(O)c(CN3CCCCC3)c12 | 6.2% |
| C#CCNC(=O)C1=C[C@H](c2ccc(Br)cc2)C[C@H](OCCCCO)O1 | 37.7% |
| CC(CCc1ccccc1)NC(=O)CN1CCN(c2ccccc2)CC1 (centres undefined) | 8.2% |
| COc1ccc(N2CC(NC(=O)NCC(C)C)CC2=O)cc1 (centres undefined) | 7.2% |
| O=C(O)CNC(=O)CC1S/C(=N/N=C2/NC(=O)CS2)NC1=O (centres undefined) | 29.5% |
| Cn1cc(C=O)c2ccccc21 | 8.2% |
| COCCCNC(=O)c1cc2cc(Br)ccc2oc1=O | -0.9% |
| CC1=C(n2nnc([N+](=O)[O-])n2)C(c2cccnc2)C(C#N)=C(N)O1 (centres undefined) | 59.9% (active) |
| CCn1c(SCc2nc3sc(C(=O)O)c(C)c3c(=O)[nH]2)nnc1-c1ccc(Cl)cc1 | -1% |
| COc1cc(CNc2ccc(O)cc2)cc(Br)c1OCc1ccccc1 | 49.4% |
| CCN(CC)c1ccc(C=Nc2ccc(N(C)C)cc2)c(O)c1 | 28.1% |
| CCCn1c(O)c(CN2CCCCC2)c(C)c(C#N)c1=O | 57.4% (active) |
| O=c1cc(CCl)nc2sc3ccccc3n12 | -13.1% |
| CC(/C=C1\SC(=S)N(NC(=O)c2ccc(O)cc2)C1=O)=C\c1ccccc1 | 23.4% |
| CC1(C)CC(=O)C2=C(C1)Nc1ccccc1NC2c1cccnc1 (centres undefined) | -11.6% |
| Cc1cc(N)n(-c2ccc(C(=O)O)cc2)n1 | 2.1% |
